The full list was thinned out, with hits kept by preference.
mcGAS MS inh: inhibitors of Mus musculus cyclic GMP-AMP synthase, initial high-throughput assay, cell-free, RapidFire MS | Q8C6L5 | recombinant mouse cGAS, cGAMP by RapidFire MS | inhibition, % at 12.5 µM | 130,000 compounds, 0.18% hits | AID 1259397, 2018;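 active = inhibition of cGAS enzyme activity at or above 60%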;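 also: enzyme stimulated by 45 bp dsDNA with ATP and GTP substrates; cGAMP share of summed cGAMP plus half ATP and half GTP signals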
* hit, by the source's call; ! = not active in a repeat.

SMILES	mcGAS MS inh
Cn1c(Oc2cc(Cl)cc(Cl)c2)cc(=O)n(C)c1=O	-29
CCCCCCCCCCCCCCCC[N+](C)(C)C	98*!
CN(C)c1ccc(CNC(=O)C2CCCCC2)cn1	-6
CN(CCN1CCCCCC1)C(=O)c1cc(CN2CCCC(O)C2)on1 (configuration not stated)	4
O=C(c1cc(F)c(F)c(F)c1F)N1CCOC(COCc2cccc(C(F)(F)F)c2)C1 (configuration not stated)	-5
OCc1cc(O)c2c(O)c3c(O)cccc3c(O[C@@H]3O[C@H](CO)[C@H](O)[C@@H](O)[C@H]3O)c2c1	-6
CCc1ccccc1-n1ccc2nc(N3CCCCC3)ncc2c1=O	-18
Cn1c(-c2ccc(CN3CCn4cncc4C3)o2)nc2ccccc21	-16
C=CCn1cc(CN2CCN(Cc3ccc4c(c3)OCO4)C(=O)C2)c(C)n1	-5
CN1C(C)(C)CC(NC(=O)CN2C(=O)C(c3ccccc3)NC(=O)c3ccccc32)CC1(C)C (configuration not stated)	-3
COc1ccc(Cl)cc1CN1C(=O)CON=C1c1ccc(C)cc1	63*
CC(=O)Nc1ccc2nc(-c3c(-c4ccccc4)ncn3CCCO)ccc2c1	-28
C=C(C)CNC(=S)NN=Cc1ccsc1	-10
C=CCn1cc(CN2CCn3nc(-c4nc5ccccc5n4C)cc3C2)c(C)n1	79*
N#Cc1c(N)nc2c(c1N)C(Sc1ccccc1)c1ccc(O)cc1O2 (configuration not stated)	87*
N#CC(=Cc1ccc([N+](=O)[O-])o1)c1nc(C2CC2)cs1	-16
NC(Cc1ccc(C(F)(F)F)cc1)c1csc(Nc2cnccn2)n1 (configuration not stated)	-8
Cc1nn2cc(CCn3cnnc3)nc2s1	-19
COc1ccc(C(C)N2CCCC(CCC(N)=O)C2)cc1Cl (configuration not stated)	-1
C[N+](C)(C)CCCCCC[N+](C)(C)C	-8
CCOC(=O)c1nn(-c2ccccc2F)cc1O	-2
O=C1NCC2(CCCN(C(=O)c3cc(-c4ccccc4)on3)CC2)O1 (configuration not stated)	-26
O=S(=O)(O)c1cc(N=C=S)ccc1/C=C/c1ccc(N=C=S)cc1S(=O)(=O)O	98*
O=C(Nc1ncc([N+](=O)[O-])s1)c1ccc(=O)n(Cc2ccc(F)cc2)c1	9
CC(=O)Cn1c(=O)c2c(nc3n(CCN4CCOCC4)c(C)c(C)n23)n(C)c1=O	-7
SMILES	mcGAS MS inh
CCC(=O)N(c1nnc(SC(C)C(=O)N2CCNC2=O)s1)C1CC1 (configuration not stated)	-7
O=c1cc(-c2ccccc2)n2c(=S)[nH]nc2[nH]1	68*
CCC(CC)CN1CCc2nnc(C(CC(C)C)NC(=O)c3cc(C)cc(C)c3)n2CC1 (configuration not stated)	-9
O=C(C(=O)N1CCCC1c1nc(-c2ccccc2)no1)c1ccco1 (configuration not stated)	-15
COC(=O)C1=C(C)NC(C)=C(C(=O)OCCN)C1c1ccccc1C(F)(F)F (configuration not stated)	-7
COC(=O)c1cc2c(=O)n(-c3ccc(C(C)C)cc3)ccc2nc1C	-7
Clc1c(-c2nnco2)sc2ccccc12	-3
CN(C)C(=O)Cc1ccccc1NC(=O)NCCCn1ccnc1	94*
O=C(Nc1nnc(C2CC2)s1)c1cccs1	-18
Cc1ccc(S(=O)(=O)c2nnc(-c3ccccc3)s2)cc1	-3
O=S(=O)(NCc1ccco1)c1ccc(Cl)c(Cl)c1	-6
COc1ccccc1CN(C)C(C)C(=O)Nc1ccc2[nH]c(=O)[nH]c2c1 (configuration not stated)	-3
CCn1c(O)c(C2=c3ccccc3=NC2=O)sc1=S	7
Cc1cccc(C(=O)N2CCCC(CO)(Cc3ccccc3C)C2)n1 (configuration not stated)	-9
COc1ccc2oc(C(=O)n3ncc(C#N)c3N)c(C)c2c1	-17
CCN1C(=CC=Cc2sc3ccccc3[n+]2CC)Sc2ccccc21	70*
O=C(Cn1nc(-c2ccc(F)cc2)oc1=O)N1CCSc2ccccc21	-9
CC1ON=C(c2ccco2)N(C/C=C/c2ccccc2)C1=O (configuration not stated)	46
Cc1ccc(C)c(C2CN(S(=O)(=O)CCCC#N)C(C)CO2)c1 (configuration not stated)	-5
COc1cccc(C=CC(=O)c2ccc(Cl)c(Cl)c2)c1OC	9
O=C(O)c1[nH]ncc1CN1CCO[C@@H]2CCCC[C@H]21	-1
COC(=O)c1ccc(/C=N\Nc2nnnn2-c2ccccc2)cc1	-1
CSc1ccc(C(C)NC(=O)NC2CCCC2)cc1 (configuration not stated)	19
CC1CCC2(CC1)NC(=O)N(CC(=O)NC(C)C)C2=O (configuration not stated)	-3
COc1c(Cl)ccc(Cl)c1C(=O)O	98*
Cc1ccccc1CN1C(=O)CON=C1c1ccc(N(C)C)cc1	3
CCCn1cc(NC(=O)c2cc(-c3ccccc3)on2)cn1	72*
CC(C)c1cc(-c2nn3c(C(C)(C)C)nnc3s2)n[nH]1	75*
CCC(CNC(=O)CN(C)C1CCCC1SC)c1ccccc1 (configuration not stated)	-23
